Experimental data as given in PubChem BioAssay (EPA / NIEHS).
“And” between values parts separate entries of the source, which are not always exact repeats. Equal entries are not always repeated. Some compounds were tested as several samples or in several runs, with calls that do not always agree. The source made the active and inactive calls. The calls were made as follows: active = hit-call score of the fitted dose curve at least 0.9, where 1 is the maximum; inactive = score below 0.9.

Columns and labels:
[1] = read-out: Intercellular Adhesion Molecule 1 (ICAM1), ICAM1 (gene 3383); test: BSK_3C_ICAM1: BioMAP Diversity Plus: 3C Assay for Intercellular Adhesion Molecule 1 (ICAM1) Biomarker Activity (AID 2283003); conditions: primary human endothelial cells (HUVEC); actives raise or lower the signal
Procedure, shortened: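 Primary human umbilical vein endothelial cells in the BioMAP 3C system were exposed to chemicals for 24 h, then ICAM-1 was quantified by ELISA. Activity was fitted bidirectionally against the DMSO negative control baseline.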

[2] = BSK_3C_Proliferation: Cell Proliferation Assessment in the BioMAP Diversity Plus: 3C Assay (AID 2283006); conditions: primary human endothelial cells (HUVEC);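 as to AC50: potency may reflect either rise or fall in cell number versus DMSO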
Procedure, shortened: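 Human umbilical vein endothelial cells were grown sub-confluent and exposed to chemical for 48 h, then fixed with 10% TCA and stained with 0.1% sulforhodamine B; absorbance at 560 nm gave relative cell number, fitted bidirectionally against DMSO baseline.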

[3] = read-out: E-selectin (Homo sapiens) (UniProt P16581); test: BSK_3C_Eselectin: BioMAP Diversity Plus: 3C Assay for Eselectin Biomarker Activity (AID 2283015); conditions: primary human endothelial cells (HUVEC); actives raise or lower the signal
Procedure, shortened: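 Primary human umbilical vein endothelial cells (3C system) were dosed with chemical and cell-surface E-selectin measured by ELISA 24 h later. Bidirectional curve fitting used DMSO as negative control and baseline.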

[4] = read-out: Matrix Metallopeptidase 1 (MMP1), MMP1 (gene 4312); test: BSK_BE3C_MMP1: BioMAP Diversity Plus: BE3C Assay for Matrix Metallopeptidase 1 (MMP1) Biomarker Activity (AID 2283024); conditions: primary human bronchial epithelial cells; actives raise or lower the signal
Procedure, shortened: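 Primary human bronchial epithelial cells were dosed with test chemicals, and MMP1 levels were measured by ELISA 24 h later. Data were fitted bidirectionally against DMSO as the negative control and activity baseline.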

[5] = BSK_BE3C_SRB: Viability Assessment in the BioMAP Diversity Plus: BE3C Assay (AID 2283028); conditions: primary human bronchial epithelial cells;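 as to AC50: fitted both ways so AC50 may mark signal gain or loss versus DMSO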
Procedure, shortened: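 Human primary bronchial epithelial cells were exposed to test chemicals for 24 h. Total protein in parallel cultures was then measured by staining with 0.1% sulforhodamine B after 10% TCA fixation, with absorbance read at 560 nm. Activity was fitted bidirectionally against DMSO.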

[6] = read-out: Thrombomodulin, THBD (gene 7056); test: BSK_3C_Thrombomodulin: BioMAP Diversity Plus: 3C Assay for Thrombomodulin Biomarker Activity (AID 2283029); conditions: primary human endothelial cells (HUVEC); actives raise or lower the signal
Procedure, shortened: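 Primary human umbilical vein endothelial cells (3C system) were exposed to chemical for 24 h, then thrombomodulin levels were measured by ELISA. Activity was fitted bidirectionally against the DMSO negative control as baseline.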

[7] = read-out: Human Leukocyte Antigen - DR isotype (HLADR), HLA-DRA (gene 3122); test: BSK_BE3C_HLADR: BioMAP Diversity Plus: BE3C Assay for Human Leukocyte Antigen - DR isotype (HLADR) Biomarker Activity (AID 2283032); conditions: primary human bronchial epithelial cells; actives raise or lower the signal
Procedure, shortened: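 Human primary bronchial epithelial cells in the BE3C system were exposed to chemicals for 24 h, after which HLA-DR levels were quantified by ELISA. Activity was fitted bidirectionally, gain or loss of signal, against DMSO as negative control and baseline.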

[8] = read-out: Vascular cell adhesion molecule 1 (VCAM1), VCAM1 (gene 7412); test: BSK_4H_VCAM1: BioMAP Diversity Plus: 4H Assay for Vascular cell adhesion molecule 1 (VCAM1) Biomarker Activity (AID 2283033); conditions: primary human endothelial cells (HUVEC); actives raise or lower the signal
Procedure, shortened: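 Primary human umbilical vein endothelial cells were exposed to chemicals for 24 h, after which VCAM-1 was quantified by ELISA. Responses were fitted bidirectionally against DMSO as negative control and activity baseline.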

[9] = read-out: Interferon-gamma inducible Protein 10 (IP10), CXCL10 (gene 3627); test: BSK_BE3C_IP10: BioMAP Diversity Plus: BE3C Assay for Interferon-gamma inducible Protein 10 (IP10) Biomarker Activity (AID 2283034); conditions: primary human bronchial epithelial cells; actives raise or lower the signal
Procedure, shortened: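 Human primary bronchial epithelial cells were exposed to chemicals for 24 hours, after which IP-10 levels were measured by ELISA. Data were fitted bidirectionally against DMSO, which served as the negative control and activity baseline.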

[10] = read-out: Urokinase-type plasminogen activator receptor (uPAR), PLAUR (gene 5329); test: BSK_BE3C_uPAR: BioMAP Diversity Plus: BE3C Assay for Urokinase-type plasminogen activator receptor (uPAR) Biomarker Activity (AID 2283039); conditions: primary human bronchial epithelial cells; actives raise or lower the signal
Procedure, shortened: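 Primary human bronchial epithelial cells were dosed with chemical and harvested 24 h later; uPAR was quantified by ELISA. Activity was fitted bidirectionally against DMSO as negative control and baseline.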

[11] = read-out: Interleukin-6 (IL6), IL6 (gene 3569); test: BSK_CASM3C_IL6: BioMAP Diversity Plus: CASM3C Assay for Interleukin-6 (IL6) Biomarker Activity for (AID 2283040); conditions: primary human coronary artery smooth muscle cells; actives raise or lower the signal
[12] = read-out: Interleukin-8 (IL8), CXCL8 (gene 3576); test: BSK_CASM3C_IL8: BioMAP Diversity Plus: CASM3C Assay for Interleukin-8 (IL8) Biomarker Activity (AID 2283042); conditions: primary human coronary artery smooth muscle cells; actives raise or lower the signal;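 also: IL-8 protein level quantified by ELISA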
[13] = read-out: Human Leukocyte Antigen - DR isotype (HLADR), HLA-DRA (gene 3122); test: BSK_CASM3C_HLADR: BioMAP Diversity Plus: CASM3C Assay for Human Leukocyte Antigen - DR isotype (HLADR) Biomarker Activity (AID 2283043); conditions: primary human coronary artery smooth muscle cells; actives raise or lower the signal;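 also: cell-surface HLA-DR protein level quantified by ELISA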
[14] = read-out: Monocyte Chemoattractant Protein-1 (MCP1), CCL2 (gene 6347); test: BSK_CASM3C_MCP1: BioMAP Diversity Plus: CASM3C Assay for Monocyte Chemoattractant Protein-1 (MCP1) Biomarker Activity (AID 2283046); conditions: primary human coronary artery smooth muscle cells; actives raise or lower the signal;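 also: MCP-1 level quantified by ELISA 24 h after dosing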
[15] = BSK_CASM3C_Proliferation: Cell Proliferation Assessment in the BioMAP Diversity Plus: CASM3C Assay (AID 2283047); conditions: primary human coronary artery smooth muscle cells;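 also: sulforhodamine B total protein stain as relative cell number at 560 nm; sub-confluent cells exposed 48 h before staining; fitted both ways against DMSO so gain or loss of cell number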
[16] = read-out: serum amyloid A (SAA), SAA1 (gene 6288); test: BSK_CASM3C_SAA: BioMAP Diversity Plus: CASM3C Assay for serum amyloid A (SAA) Biomarker Activity (AID 2283049); conditions: primary human coronary artery smooth muscle cells; actives raise or lower the signal;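 also: SAA protein level quantified by ELISA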
[17] = read-out: Tissue Factor, F3 (gene 2152); test: BSK_CASM3C_TissueFactor: BioMAP Diversity Plus: CASM3C Assay for Tissue Factor Biomarker Activity (AID 2283052); conditions: primary human coronary artery smooth muscle cells; actives raise or lower the signal;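 also: cell surface tissue factor protein level read by ELISA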
[18] = read-out: Interferon-gamma inducible Protein 10 (IP10), CXCL10 (gene 3627); test: BSK_hDFCGF_IP10: BioMAP Diversity Plus: hDFCGF Assay for Interferon-gamma inducible Protein 10 (IP10) Biomarker Activity (AID 2283053); conditions: primary human foreskin fibroblasts; actives raise or lower the signal
Procedure, shortened: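 Human foreskin fibroblast primary cells (hDFCGF system) were dosed with chemical and assayed at 24 h; IP-10 measured by ELISA. Activity fitted bidirectionally relative to DMSO negative control as baseline.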

[19] = read-out: Urokinase-type plasminogen activator receptor (uPAR), PLAUR (gene 5329); test: BSK_CASM3C_uPAR: BioMAP Diversity Plus: CASM3C Assay for Urokinase-type plasminogen activator receptor (uPAR) Biomarker Activity (AID 2283054); conditions: primary human coronary artery smooth muscle cells; actives raise or lower the signal;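 also: cell-surface uPAR protein level quantified by ELISA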
[20] = read-out: Collagen III, COL3A1 (gene 1281); test: BSK_hDFCGF_CollagenIII: BioMAP Diversity Plus: hDFCGF Assay for Collagen III Biomarker Activity (AID 2283056); conditions: primary human foreskin fibroblasts; actives raise or lower the signal
Procedure, shortened: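 Human foreskin primary fibroblasts were exposed to test chemicals for 24 h, after which collagen III was quantified by ELISA. Activity was fitted bidirectionally against DMSO as negative control and baseline.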

Measured: AC50

Sequence of E-selectin (Homo sapiens) (P16581 whole entry, looked up): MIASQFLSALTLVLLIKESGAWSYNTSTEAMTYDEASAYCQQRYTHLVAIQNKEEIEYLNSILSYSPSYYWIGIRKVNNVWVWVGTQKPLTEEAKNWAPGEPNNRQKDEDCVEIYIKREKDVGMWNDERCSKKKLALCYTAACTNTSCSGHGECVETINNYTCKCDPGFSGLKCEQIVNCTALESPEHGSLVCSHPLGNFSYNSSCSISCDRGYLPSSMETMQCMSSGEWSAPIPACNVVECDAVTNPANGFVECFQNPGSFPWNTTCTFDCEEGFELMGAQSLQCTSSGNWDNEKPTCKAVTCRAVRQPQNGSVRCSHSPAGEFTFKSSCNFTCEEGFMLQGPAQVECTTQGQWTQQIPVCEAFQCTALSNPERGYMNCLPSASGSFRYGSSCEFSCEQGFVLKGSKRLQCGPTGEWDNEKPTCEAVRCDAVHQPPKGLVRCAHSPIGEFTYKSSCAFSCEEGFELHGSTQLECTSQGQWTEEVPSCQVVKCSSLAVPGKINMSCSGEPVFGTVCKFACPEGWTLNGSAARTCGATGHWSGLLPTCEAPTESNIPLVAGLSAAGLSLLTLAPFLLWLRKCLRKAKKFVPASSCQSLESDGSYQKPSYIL

Oc1ccc(C2(c3ccc(O)cc3)c3ccccc3-c3ccccc32)cc1
inactive: [4]
active: [1] 32.5 µM and 22.6 µM | [2] 6.04 µM and 6.12 µM | [3] 18.1 µM and 23.5 µM | [5] 5.04 µM and 5.03 µM | [6] 5.01 µM and 11.3 µM | [7] 0.15 µM | [8] 6.91 µM and 7.37 µM | [9] 5.4 µM and 3.97 µM | [10] 5.37 µM and 5.3 µM | [11] 9.02 µM and 4.73 µM | [12] 27 µM and 24.3 µM | [13] 3.97 µM and 2.88 µM | [14] 20 µM | [15] 32.4 µM and 32.9 µM | [16] 20 µM | [17] 178 nM and 3.97 µM | [18] 2.87 µM and 2.53 µM | [19] 20 µM and 25.7 µM | [20] 2.68 µM and 2.27 µM

N#CCCCCC#N
inactive: [1] | [2] | [3] | [4] | [5] | [6] | [7] | [8] | [9] | [10] | [11] | [12] | [13] | [14] | [15] | [16] | [17] | [18] | [19] | [20]

CC(C)COP(=O)(OCC(C)C)OCC(C)C
inactive: [1] | [2] | [3] | [4] | [5] | [6] | [7] | [8] | [9] | [10] | [11] | [12] | [13] | [14] | [15] | [16] | [17] | [18] | [19] | [20]

CCCCCCCCCCCC#N
active: [2] 32.2 µM | [3] 30.2 µM | [8] 20.6 µM | [18] 28.8 µM
inactive: [1] | [4] | [5] | [6] | [7] | [9] | [10] | [11] | [12] | [13] | [14] | [15] | [16] | [17] | [19] | [20]

CC1(C)[C@H](C(=O)O[C@H](C#N)c2cccc(Oc3ccccc3)c2)[C@@H]1C=C(Br)Br
active: [13] 11.1 µM | [20] 7.51 µM and 4.58 µM
inactive: [1] | [2] | [3] | [4] | [5] | [6] | [7] | [8] | [9] | [10] | [11] | [12] | [13] | [14] | [15] | [16] | [17] | [18] | [19]

CNC(=O)Oc1cc(C)c(SC)c(C)c1
active: [2] 13 µM | [3] 20 µM | [8] 20 µM | [13] 12.9 µM | [15] 20 µM | [17] 8.16 µM | [19] 20 µM
inactive: [1] | [4] | [5] | [6] | [7] | [9] | [10] | [11] | [12] | [14] | [16] | [18] | [20]

O=P1(NCCCl)OCCCN1CCCl (stereo unspecified)
inactive: [1] | [2] | [3] | [4] | [5] | [6] | [7] | [8] | [9] | [10] | [11] | [12] | [13] | [14] | [15] | [16] | [17] | [18] | [19] | [20]
